Experimental data taken from the supplement of paper PMC11732987, “Enantioselective OTUD7B fragment discovery through chemoproteomics screening and high-throughput optimisation” (Communications Chemistry, 2025).

Tests used:
Test in all cases: log2 ratio of Biotin-Ahx-Ub-VS probe labelling (fragment/DMSO); higher = less target engagement (more negative = stronger competition), active = hit call of the paper (q ≤ 0.05, log2 ratio ≤ -1)
Details in all cases: compound concentration: 200 uM; treatment time: 3 h
USP19 = target: T1, USP19 (UniProt O94966)
T1 sequence (whole entry): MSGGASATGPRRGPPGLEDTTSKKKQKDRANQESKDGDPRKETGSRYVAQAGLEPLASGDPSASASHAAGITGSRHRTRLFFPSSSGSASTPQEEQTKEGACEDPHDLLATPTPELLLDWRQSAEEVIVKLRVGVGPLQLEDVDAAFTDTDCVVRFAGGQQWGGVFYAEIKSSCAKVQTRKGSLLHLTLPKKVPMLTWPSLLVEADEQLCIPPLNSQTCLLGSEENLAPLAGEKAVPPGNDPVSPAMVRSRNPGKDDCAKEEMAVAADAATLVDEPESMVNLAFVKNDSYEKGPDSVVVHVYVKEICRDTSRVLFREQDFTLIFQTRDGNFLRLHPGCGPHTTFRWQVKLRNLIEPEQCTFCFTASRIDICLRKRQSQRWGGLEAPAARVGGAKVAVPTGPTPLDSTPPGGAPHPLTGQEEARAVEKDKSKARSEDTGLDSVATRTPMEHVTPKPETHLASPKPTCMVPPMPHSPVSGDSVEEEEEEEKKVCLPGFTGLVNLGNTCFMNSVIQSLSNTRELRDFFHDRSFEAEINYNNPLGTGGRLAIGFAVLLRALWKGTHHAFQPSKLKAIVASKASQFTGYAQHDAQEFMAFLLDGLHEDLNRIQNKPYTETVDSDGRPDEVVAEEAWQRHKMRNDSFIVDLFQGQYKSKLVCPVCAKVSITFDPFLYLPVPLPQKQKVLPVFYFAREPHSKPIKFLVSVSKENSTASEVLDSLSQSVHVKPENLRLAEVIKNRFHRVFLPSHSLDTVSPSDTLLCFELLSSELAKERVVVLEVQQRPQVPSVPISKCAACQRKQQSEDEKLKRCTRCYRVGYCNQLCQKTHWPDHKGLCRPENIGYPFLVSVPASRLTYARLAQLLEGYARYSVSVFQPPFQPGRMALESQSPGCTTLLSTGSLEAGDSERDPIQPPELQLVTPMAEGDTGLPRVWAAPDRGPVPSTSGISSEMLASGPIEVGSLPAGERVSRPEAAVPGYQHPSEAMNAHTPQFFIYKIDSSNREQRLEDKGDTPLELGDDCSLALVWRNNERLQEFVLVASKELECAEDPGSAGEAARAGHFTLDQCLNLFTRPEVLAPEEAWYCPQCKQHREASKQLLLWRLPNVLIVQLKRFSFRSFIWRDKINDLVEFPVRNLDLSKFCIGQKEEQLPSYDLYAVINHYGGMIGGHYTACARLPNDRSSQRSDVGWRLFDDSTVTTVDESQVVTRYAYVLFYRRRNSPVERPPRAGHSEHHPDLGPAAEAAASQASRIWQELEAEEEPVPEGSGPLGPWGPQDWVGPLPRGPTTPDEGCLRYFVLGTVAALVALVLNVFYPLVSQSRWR
How it was run: (§1)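 HEK293T lysate (495 µg per sample, in Tris/CHAPS/IGEPAL buffer with protease inhibitors) was treated in triplicate with fragment at 200 µM or with DMSO for 3 h. It was then treated with Biotin-Ahx-Ub-VS (0.5 µM final) for 1 h. Labelled DUBs were NeutrAvidin-enriched, digested with LysC and trypsin, and run by diaPASEF LC-MS/MS. Spectronaut label-free quantities were global-median-normalised. Values are average log2 ratios fragment/DMSO by unpaired t-test, using proteins with ≥2 unique peptides.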

USP24 = USP24 (UniProt Q9UPU5)
Sequence of USP24 (Q9UPU5 whole entry): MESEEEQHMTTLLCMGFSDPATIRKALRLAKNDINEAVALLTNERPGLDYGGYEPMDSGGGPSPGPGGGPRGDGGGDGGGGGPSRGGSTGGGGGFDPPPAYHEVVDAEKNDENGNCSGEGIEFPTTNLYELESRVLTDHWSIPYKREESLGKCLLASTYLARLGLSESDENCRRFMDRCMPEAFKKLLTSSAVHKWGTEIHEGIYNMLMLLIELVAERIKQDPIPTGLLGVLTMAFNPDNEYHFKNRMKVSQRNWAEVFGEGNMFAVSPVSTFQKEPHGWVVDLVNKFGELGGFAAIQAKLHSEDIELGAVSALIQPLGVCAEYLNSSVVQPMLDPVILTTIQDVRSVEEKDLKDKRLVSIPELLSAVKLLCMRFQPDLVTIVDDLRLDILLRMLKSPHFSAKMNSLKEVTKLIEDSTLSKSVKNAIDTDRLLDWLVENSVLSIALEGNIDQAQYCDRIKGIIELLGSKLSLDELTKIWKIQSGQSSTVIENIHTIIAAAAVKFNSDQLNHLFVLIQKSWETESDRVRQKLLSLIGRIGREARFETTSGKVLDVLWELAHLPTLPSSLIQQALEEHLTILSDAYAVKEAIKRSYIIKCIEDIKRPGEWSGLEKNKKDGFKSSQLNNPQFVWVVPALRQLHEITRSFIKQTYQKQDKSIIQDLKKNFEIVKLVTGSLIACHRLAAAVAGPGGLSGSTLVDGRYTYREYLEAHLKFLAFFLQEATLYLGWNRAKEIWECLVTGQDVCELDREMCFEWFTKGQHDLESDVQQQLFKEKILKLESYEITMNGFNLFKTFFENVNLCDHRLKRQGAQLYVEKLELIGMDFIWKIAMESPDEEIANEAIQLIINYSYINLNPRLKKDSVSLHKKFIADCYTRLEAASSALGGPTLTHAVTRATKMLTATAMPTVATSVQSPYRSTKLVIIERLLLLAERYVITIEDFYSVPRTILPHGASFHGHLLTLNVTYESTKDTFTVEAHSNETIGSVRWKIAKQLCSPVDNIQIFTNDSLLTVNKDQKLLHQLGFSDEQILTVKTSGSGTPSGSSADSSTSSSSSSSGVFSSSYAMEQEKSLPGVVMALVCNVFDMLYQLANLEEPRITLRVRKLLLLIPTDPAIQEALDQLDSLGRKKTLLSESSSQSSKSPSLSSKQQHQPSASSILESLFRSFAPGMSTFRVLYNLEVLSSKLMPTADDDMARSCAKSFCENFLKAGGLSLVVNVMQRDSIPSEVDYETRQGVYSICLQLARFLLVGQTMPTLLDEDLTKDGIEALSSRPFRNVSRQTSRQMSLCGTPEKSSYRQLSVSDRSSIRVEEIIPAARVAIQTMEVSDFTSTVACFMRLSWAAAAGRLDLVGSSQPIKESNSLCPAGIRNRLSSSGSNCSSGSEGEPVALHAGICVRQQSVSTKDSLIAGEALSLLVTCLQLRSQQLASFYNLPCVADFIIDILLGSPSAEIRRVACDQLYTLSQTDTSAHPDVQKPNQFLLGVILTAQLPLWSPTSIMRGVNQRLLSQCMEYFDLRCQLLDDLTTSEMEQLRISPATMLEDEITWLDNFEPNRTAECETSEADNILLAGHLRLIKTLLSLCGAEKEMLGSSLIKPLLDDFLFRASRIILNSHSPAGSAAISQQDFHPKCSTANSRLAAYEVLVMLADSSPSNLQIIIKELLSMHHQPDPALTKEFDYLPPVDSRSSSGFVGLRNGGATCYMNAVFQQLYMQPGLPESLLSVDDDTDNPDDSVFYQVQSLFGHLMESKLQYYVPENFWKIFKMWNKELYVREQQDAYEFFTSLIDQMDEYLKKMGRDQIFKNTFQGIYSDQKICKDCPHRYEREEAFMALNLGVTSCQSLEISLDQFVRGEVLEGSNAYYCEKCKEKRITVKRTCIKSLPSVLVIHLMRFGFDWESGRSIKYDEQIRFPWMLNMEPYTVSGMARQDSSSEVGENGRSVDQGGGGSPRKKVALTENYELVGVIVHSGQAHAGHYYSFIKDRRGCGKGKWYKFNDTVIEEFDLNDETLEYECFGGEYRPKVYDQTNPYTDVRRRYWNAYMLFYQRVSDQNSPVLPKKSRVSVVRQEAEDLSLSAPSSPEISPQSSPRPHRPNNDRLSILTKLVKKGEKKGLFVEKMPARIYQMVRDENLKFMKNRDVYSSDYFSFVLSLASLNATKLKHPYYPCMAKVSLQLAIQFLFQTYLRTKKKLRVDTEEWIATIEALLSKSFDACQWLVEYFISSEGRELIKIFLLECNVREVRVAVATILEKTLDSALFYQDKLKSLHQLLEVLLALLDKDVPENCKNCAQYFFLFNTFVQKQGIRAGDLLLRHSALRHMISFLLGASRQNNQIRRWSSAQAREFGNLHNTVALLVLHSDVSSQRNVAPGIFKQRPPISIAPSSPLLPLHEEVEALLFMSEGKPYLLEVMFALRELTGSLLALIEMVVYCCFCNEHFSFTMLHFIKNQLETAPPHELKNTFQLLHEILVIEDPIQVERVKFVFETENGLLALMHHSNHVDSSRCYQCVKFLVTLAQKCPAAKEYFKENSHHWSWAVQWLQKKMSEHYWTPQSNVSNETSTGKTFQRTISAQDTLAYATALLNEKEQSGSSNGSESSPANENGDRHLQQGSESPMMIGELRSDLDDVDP
How it was run: as §1

USP25 = target: T2, USP25 (UniProt Q9UHP3)
T2 sequence (whole entry): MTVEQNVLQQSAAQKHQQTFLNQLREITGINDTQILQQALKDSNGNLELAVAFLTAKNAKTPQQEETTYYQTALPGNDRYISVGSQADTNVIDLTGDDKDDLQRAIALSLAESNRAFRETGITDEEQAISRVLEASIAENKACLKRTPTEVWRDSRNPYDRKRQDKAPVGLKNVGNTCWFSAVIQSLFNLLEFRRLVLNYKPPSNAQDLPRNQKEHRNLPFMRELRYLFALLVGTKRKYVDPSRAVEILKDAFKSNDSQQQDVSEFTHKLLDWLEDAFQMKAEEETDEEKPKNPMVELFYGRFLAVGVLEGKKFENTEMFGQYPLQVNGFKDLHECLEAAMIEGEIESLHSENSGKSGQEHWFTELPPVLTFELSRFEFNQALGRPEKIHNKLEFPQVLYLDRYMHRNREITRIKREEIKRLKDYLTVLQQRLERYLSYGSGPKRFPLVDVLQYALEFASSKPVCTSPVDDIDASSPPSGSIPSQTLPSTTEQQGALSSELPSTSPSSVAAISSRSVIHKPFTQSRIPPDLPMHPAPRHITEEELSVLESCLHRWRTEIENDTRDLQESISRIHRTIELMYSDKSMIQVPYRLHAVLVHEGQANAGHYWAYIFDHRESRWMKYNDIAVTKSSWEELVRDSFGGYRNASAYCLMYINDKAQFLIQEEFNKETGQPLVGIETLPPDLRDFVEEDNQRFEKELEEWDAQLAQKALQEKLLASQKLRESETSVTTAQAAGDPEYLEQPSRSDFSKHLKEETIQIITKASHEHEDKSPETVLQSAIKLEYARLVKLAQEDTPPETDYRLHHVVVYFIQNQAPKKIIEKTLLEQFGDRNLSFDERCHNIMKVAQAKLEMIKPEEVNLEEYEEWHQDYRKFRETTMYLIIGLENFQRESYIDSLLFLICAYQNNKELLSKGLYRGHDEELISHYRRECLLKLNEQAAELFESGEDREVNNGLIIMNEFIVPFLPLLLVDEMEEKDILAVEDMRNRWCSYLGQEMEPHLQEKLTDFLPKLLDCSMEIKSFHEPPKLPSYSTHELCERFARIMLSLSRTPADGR
How it was run: as §1

USP28 = target: T3, USP28 (UniProt Q96RU2)
T3 sequence (whole entry): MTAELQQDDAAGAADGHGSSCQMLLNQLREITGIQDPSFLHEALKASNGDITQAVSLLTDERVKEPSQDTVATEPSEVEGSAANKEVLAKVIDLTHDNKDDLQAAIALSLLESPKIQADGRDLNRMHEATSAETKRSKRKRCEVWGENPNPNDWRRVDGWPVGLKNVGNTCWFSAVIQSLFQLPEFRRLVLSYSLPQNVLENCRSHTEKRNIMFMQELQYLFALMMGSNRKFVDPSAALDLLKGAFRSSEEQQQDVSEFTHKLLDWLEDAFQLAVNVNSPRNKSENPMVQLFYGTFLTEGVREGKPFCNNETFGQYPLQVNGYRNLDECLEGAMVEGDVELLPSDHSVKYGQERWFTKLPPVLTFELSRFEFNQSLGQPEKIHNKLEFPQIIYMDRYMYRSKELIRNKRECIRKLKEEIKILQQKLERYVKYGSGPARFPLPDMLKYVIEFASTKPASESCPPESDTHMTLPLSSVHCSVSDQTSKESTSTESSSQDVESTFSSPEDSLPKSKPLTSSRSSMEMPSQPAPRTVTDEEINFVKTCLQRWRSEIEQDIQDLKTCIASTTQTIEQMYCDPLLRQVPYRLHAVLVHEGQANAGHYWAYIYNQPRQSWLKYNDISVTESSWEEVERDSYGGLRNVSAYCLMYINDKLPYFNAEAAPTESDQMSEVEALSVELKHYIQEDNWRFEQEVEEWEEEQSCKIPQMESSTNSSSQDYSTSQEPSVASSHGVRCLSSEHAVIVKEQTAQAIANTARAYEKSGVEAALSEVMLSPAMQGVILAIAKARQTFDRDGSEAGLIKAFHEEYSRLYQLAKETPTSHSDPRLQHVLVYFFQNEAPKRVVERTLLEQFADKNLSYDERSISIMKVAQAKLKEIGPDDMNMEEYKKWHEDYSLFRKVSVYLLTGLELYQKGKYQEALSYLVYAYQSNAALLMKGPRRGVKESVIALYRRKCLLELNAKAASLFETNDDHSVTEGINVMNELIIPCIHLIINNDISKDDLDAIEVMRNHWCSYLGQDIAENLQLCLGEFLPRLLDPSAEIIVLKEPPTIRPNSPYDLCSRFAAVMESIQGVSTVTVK
How it was run: as §1

Measured: log2 ratio of Biotin-Ahx-Ub-VS probe labelling

C/C(=C\CNC(=O)CCl)c1cnn(C)c1.Cl
inactive: USP19 -0.404 | USP24 -0.203 | USP25 -0.578 | USP28 -0.395
